FBW7 act: activators of human E3 ligase FBW7; Q969H0; AlphaScreen FBW7–phospho-cyclin E peptide binding, activator screen; normalized activity (activation), % at 26.1 µM; actives 0.13% (n = 650,000); AID 1259310; in the data active = normalized activity above about 1.9%;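 also: purified mutant Fbw7 with reduced substrate affinity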
MITF primary: human MITF inhibition, primary screen; O75030; AlphaScreen MITF homodimerization, bead proximity signal; inhibition, % at 2.6 µM; actives 0.91% (n = 650,000); AID 1259374; in the data active = inhibition above about 50%;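 also: 0% = vehicle wells with protein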
Target sequence (O75030 whole entry, looked up): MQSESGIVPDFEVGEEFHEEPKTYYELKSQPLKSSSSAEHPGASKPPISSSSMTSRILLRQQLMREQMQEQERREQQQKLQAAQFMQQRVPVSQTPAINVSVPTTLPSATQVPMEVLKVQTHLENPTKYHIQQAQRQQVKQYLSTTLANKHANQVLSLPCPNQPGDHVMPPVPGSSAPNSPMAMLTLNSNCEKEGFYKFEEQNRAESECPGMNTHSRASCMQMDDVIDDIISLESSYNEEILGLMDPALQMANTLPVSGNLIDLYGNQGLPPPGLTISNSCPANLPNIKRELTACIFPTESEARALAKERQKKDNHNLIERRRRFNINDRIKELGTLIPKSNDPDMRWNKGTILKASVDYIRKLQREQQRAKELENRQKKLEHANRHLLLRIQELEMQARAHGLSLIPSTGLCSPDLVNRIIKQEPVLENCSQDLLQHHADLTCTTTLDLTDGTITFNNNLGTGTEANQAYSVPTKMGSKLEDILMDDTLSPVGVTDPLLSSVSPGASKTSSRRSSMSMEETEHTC
GPR151 ag: human GPR151 activation; activation, % at 11.2 µM; actives 1% (n = 650,000); PathHunter beta-arrestin GPR151 cells, luminescence; in the data active = activation above about 4.9%;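 also: 0% = median of compound wells and 100% = cells with positive control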
TEAD-YAP inh: TEAD-YAP interaction inhibition; HEK-TIYL cells, TEAD-Gal4/YAP UAS-luciferase luminescence; inhibition, % at 9.12 µM; actives 1.4% (n = 640,000); in the data active = inhibition above about 32%;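 also: 0% = median of test compound wells and 100% = reference inhibitor wells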
An asterisk follows results filed as active. A selection: hits, their analogues and other compounds. The true share with any hit is near 3.5%.

Screening COc1ccc(NC(=O)C(=O)NCC2CCCN2S(=O)(=O)c2ccc(C)cc2)cc1 (stereo not drawn) returned FBW7 act 0, MITF primary -15, GPR151 ag 2 and TEAD-YAP inh 61*.
`FC(F)(F)c1cccc(Nc2nc3nonc3nc2Nc2ccc(Cl)cc2)c1` gave FBW7 act 0, MITF primary 0, GPR151 ag 2 and TEAD-YAP inh 82*.
NNC(=O)c1[nH]c2ccccc2c1Cl was read as FBW7 act 0, MITF primary 2, GPR151 ag -1 and TEAD-YAP inh 47*.
For O=C(O)c1ccc(/C=N/NC(=O)c2cc(-c3cccs3)[nH]n2)cc1 the results were FBW7 act 0, MITF primary 11, GPR151 ag 1 and TEAD-YAP inh -5.
`C=CCc1ccc(OCCOc2ccc(/C=C3/C(=N)N4C(c5ccccc5)=CSC4=NC3=O)cc2OC)c(OC)c1` gave FBW7 act 0, MITF primary 17, GPR151 ag 1 and TEAD-YAP inh 11.
Screening O=C(CCC(=O)OCC(=O)c1ccc(Cl)c(Cl)c1)Nc1ccc(F)cc1 returned FBW7 act 1, MITF primary 13, GPR151 ag 1 and TEAD-YAP inh 0.
`COc1ccc(CC(=O)Nc2cc(Nc3ccccc3-c3ncco3)c(C(F)(F)F)cn2)cc1` gave FBW7 act 0, MITF primary -14, GPR151 ag -1 and TEAD-YAP inh 54*.
For COc1ccc(/C=C/C(=O)Nc2cc([N+](=O)[O-])ccc2F)cc1OC the results were FBW7 act 0, MITF primary 8, GPR151 ag 0 and TEAD-YAP inh 3.
Screening CCOc1ccc2nc(SCC(=O)NCC3CCCO3)c(C#N)cc2c1 (stereo not drawn) returned FBW7 act 0, MITF primary 6, GPR151 ag -1 and TEAD-YAP inh -2.
Screening O=C(Nc1nc2ccccc2s1)c1ccc(C(=O)c2ccccc2)cc1 returned FBW7 act 0, MITF primary -3, GPR151 ag -1 and TEAD-YAP inh -26.
For Nc1ccc(-c2nc3ccccc3s2)cc1N the results were FBW7 act 0, MITF primary -8, GPR151 ag -7 and TEAD-YAP inh 29.
Nc1ccc2cc(S(=O)(=O)O)cc(O)c2c1 was read as FBW7 act -2, MITF primary 77*, GPR151 ag -1 and TEAD-YAP inh -2.
`COc1cc(CN2CCN(c3ccc(F)cc3)CC2)cc(OC)c1OC` gave FBW7 act 0, MITF primary 24, GPR151 ag 0 and TEAD-YAP inh 7.
`COc1ccc2cc3cc(C(=O)N4CCCCC4C)oc3nc2c1` (stereo not drawn) gave FBW7 act 0, MITF primary -6, GPR151 ag -3 and TEAD-YAP inh 36*.
Screening COc1cc(OC)cc(C(=O)N2CCN(Cc3cc(OC)c(OC)cc3OC)CC2)c1 returned FBW7 act 0, MITF primary 49, GPR151 ag 3 and TEAD-YAP inh -2.
Screening CC(=O)NC1=NC(=O)/C(=C\c2ccc(I)o2)S1 returned FBW7 act 0, MITF primary 75*, GPR151 ag 1 and TEAD-YAP inh -3.
`CC(C)(C)C1CCc2c(sc3nc(CCC(=O)N4CCN(c5ccc(F)cc5)CC4)[nH]c(=O)c23)C1` (stereo not drawn) gave FBW7 act 1, MITF primary -4, GPR151 ag -1 and TEAD-YAP inh 52*.
O=C(NC1CC1)C1CCN(C(=O)Nc2ccccc2)CC1 was read as FBW7 act 0, MITF primary -1, GPR151 ag -1 and TEAD-YAP inh -55.
For CCOC(=O)C1=C(C)NC2=C(C(=O)CC(c3ccccc3)C2)C1c1ccc(OC)cc1 (stereo not drawn) the results were FBW7 act 0, MITF primary 1, GPR151 ag 1 and TEAD-YAP inh -1.
`Cc1ccnc(NC(c2ccncc2)c2ccc3cccnc3c2O)c1` (stereo not drawn) gave FBW7 act 0, MITF primary 113*, GPR151 ag 1 and TEAD-YAP inh 79*.
Screening COc1ccc2c(c1)N(C)/C(=C/c1cccc[n+]1C)S2 returned FBW7 act 0, MITF primary 12, GPR151 ag -1 and TEAD-YAP inh 77*.
`Cn1cc(-c2ncoc2-c2ccnc(Nc3ccc(N4CCOCC4)cc3)c2)cn1` gave FBW7 act 0, MITF primary -7, GPR151 ag 0 and TEAD-YAP inh 30.
For COCCNc1ccnc2c(-c3ccc(CCC(=O)O)cc3)cnn12 the results were FBW7 act 0, MITF primary 15, GPR151 ag -3 and TEAD-YAP inh 50*.
Screening Cc1cc2c(cc1C)C(c1cccc(Cl)c1)CC(=O)N2 (stereo not drawn) returned FBW7 act 0, MITF primary -11, GPR151 ag 0 and TEAD-YAP inh 37*.
CC(C)(C)NC(=O)NC(=O)COc1ccccc1C#N was read as FBW7 act 0, MITF primary 1, GPR151 ag -2 and TEAD-YAP inh 40*.
